Shown are actives, neighbours in structure and some others; about 7.2% of the full set was active somewhere.
SNCA expr inh = SNCA gene expression inhibition; HEK-293 SNCA-luciferase knock-in, luminescence, 24 h; Potency, µM (doses to about 57.2 µM), for the others: at the top dose activity change, negative = inhibition, usual class: inhibitors; 0.17% of 140,000 active; AID 1671194;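 note: plate controls were DMSO cells for no effect and cell-free wells for full effect; nearly all actives have a fitted effect of over 45% in size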
hNpr1 antagonist = blocks ANP-stimulated signaling of human Npr1 receptor; Potency, µM (titrated, usually from 46.3 µM), inactives show at the highest dose activity change, negative = inhibition, usual class: inhibitors; 1.6% of 76,000 active; AID 1347048; P16066; HEK293 hNpr1 GloSensor cGMP, ANP-stimulated luminescence; calls by dose curve; note: nearly all actives have a fitted effect of over 60% in size
Target sequence (P16066 whole entry, looked up): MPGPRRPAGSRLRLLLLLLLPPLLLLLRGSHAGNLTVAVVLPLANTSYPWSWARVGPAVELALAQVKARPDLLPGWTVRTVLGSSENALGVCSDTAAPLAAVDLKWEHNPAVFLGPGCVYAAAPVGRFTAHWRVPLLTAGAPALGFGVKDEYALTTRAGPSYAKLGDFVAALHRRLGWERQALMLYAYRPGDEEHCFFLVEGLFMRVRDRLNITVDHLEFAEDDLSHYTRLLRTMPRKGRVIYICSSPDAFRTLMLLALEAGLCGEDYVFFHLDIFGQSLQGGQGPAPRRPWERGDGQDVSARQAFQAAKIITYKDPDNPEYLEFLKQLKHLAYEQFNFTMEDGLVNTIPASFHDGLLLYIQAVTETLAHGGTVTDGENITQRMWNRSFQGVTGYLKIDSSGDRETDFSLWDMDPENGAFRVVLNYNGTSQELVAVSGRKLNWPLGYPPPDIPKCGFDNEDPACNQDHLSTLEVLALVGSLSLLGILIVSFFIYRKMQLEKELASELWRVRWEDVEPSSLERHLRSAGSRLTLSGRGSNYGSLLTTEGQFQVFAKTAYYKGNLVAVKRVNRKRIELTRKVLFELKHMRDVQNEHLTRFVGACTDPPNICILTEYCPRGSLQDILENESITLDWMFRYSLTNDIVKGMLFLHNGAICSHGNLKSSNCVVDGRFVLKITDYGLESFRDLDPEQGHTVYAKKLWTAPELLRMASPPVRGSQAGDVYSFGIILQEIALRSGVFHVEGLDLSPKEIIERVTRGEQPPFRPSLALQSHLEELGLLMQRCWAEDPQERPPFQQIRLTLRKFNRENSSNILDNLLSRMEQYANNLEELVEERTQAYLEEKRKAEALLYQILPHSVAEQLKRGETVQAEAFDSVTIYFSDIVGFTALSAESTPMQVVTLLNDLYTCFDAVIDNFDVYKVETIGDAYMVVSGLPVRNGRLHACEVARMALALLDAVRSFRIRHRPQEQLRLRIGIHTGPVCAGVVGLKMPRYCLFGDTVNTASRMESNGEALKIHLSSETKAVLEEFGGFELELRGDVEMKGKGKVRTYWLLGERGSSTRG
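Compound pre-incubated 30 min at room temperature on GloSensor-loaded HEK293 cells stably carrying hNpr1 and the pGS-40F cGMP biosensor. Stimulation uses hNppA at 0.1 nM final; luminescence is taken at baseline and 20 min post-agonist.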
SNCA viab count = counter-screen for SNCA expression inhibitors: cell viability. HEK-293-SNCA-luc viability, GF-AFC fluorescence, 24 h. Potency, µM (titrated, usually from 57.1 µM), without a hit: top-dose activity change, negative = cytotoxicity, actives largely listed as cytotoxic. 0.12% of 150,000 active;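 note: 0% = DMSO-treated cells and -100% = medium-only wells without cells; nearly all actives have a fitted effect of over 30% in size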
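Cytotoxicity counterscreen: after 24 h compound treatment of genome-edited SNCA-luciferase HEK-293 cells, live-cell protease substrate GF-AFC read by fluorescence after 30 min; activity scaled between DMSO (0%) and medium-only (-100%), curves Hill-fitted.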
FLuc inh = inhibitors of firefly (Photinus pyralis) luciferase. P08659. purified P. pyralis luciferase, luminescence, biochemical. Potency, µM (highest dose often 115 µM), hits mostly inhibitors. 2.5% of 76,000 active; note: nearly all actives have a fitted effect of over 65% in size
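FLuc 10nM, D-luciferin 10uM, ATP 10uM, Mg acetate 10mM, Tris acetate pH 7.5, Tween/BSA; cpd qHTS; enzyme added last; CCD luminescence.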
3T3 cytotox = NIH 3T3 cell cytotoxicity | Potency, µM (highest dose often 96.7 µM), for inactives: at the highest dose activity change, negative = cytotoxicity, most hits filed as inhibitors | 4.3% of 94,000 active | NIH 3T3 viability, CellTiter-Glo ATP luminescence, 48-72 h | AID 1345082; note: nearly all actives have a fitted effect of over 55% in size
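Cells were seeded at 400 per well, treated with pin-transferred compound, and kept 48 or 72 hr at 37 °C before CellTiter-Glo addition and luminescence imaging of cellular ATP.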
HEK293 tox = HEK 293 cell cytotoxicity; AID 1345083; Potency, µM (highest dose often 115 µM), without a hit: top-dose activity change, negative = cytotoxicity, hits mostly inhibitors; 6.6% of 94,000 active; HEK 293 viability, ATP luminescence (CellTiter-Glo), 48-72 h; note: nearly all actives have a fitted effect of over 60% in size
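HEK 293 seeded at 250 cells/well receive compound via pintool. After 48 or 72 hr at 37 degree Celsius, 5% CO2 and 95% humidity, CellTiter-Glo is dispensed and luminescence read following 10 min at room temperature.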
* marks the source's active call; other numbers are inactive results; [ ] = another dose, or the depositor's remark. Unless noted, calls come from the whole dose curve; as a rule, active = well fitted curve in the direction sought with a large enough effect; inconclusive = small, poorly fitted or top-dose-only effect, or another doubt; inactive = no such curve, though single readings can be large; an effect the other way counts as inactive or inconclusive. Unless noted, % is set by controls: 0 for no effect and ±100 for the full control effect; potency is the fitted concentration of half-maximal effect.

CNC(=O)NC[C@H]1CCN(Cc2scnc2C)C[C@H]1N(C)C was read as SNCA expr inh -9%, hNpr1 antagonist 3%, SNCA viab count -1%[12.5 µM], FLuc inh inactive, 3T3 cytotox -8% and HEK293 tox -2%.
Fc1ccccc1OCC1CCCN(c2nccc(-c3cccnc3)n2)C1 (stereo unspecified) was read as SNCA expr inh -9%, hNpr1 antagonist -1%, SNCA viab count 4%, FLuc inh inactive, 3T3 cytotox 79µM* and HEK293 tox inconclusive.
For Cc1ccc(CNC(=O)CCCN2C(=O)COc3ccc(C)cc32)cc1 the results were SNCA expr inh -25% and SNCA viab count -1%.
For O=C(NCc1cccnc1)c1cc(-c2cnccc2Cl)c2cccn2n1 the results were SNCA expr inh 7%, SNCA viab count -21%, 3T3 cytotox inconclusive and HEK293 tox inconclusive.
For CCC(=O)Nc1ccc(C)cc1-c1nc2ccccc2n(CC(=O)c2ccc(C)cc2)c1=O the results were SNCA expr inh 28µM* and SNCA viab count 17%.
`O=C(Nc1cc(-c2ccccn2)nn1-c1ccccc1)c1ccc(C(F)(F)F)cc1` gave SNCA expr inh -8%, SNCA viab count 5%, 3T3 cytotox inconclusive and HEK293 tox inconclusive.
`O=C(CN1C(=O)C(c2ccccc2)=NC12CCCC2)NCc1ccc(F)cc1` gave SNCA expr inh 12%, hNpr1 antagonist -23%, SNCA viab count -1%[12.5 µM], FLuc inh inactive, 3T3 cytotox inconclusive and HEK293 tox 40µM*.
For CCc1cc(=O)n(CC(=O)N2CCN(c3ccccc3F)CC2)c(N2CCOCC2)n1 the results were SNCA expr inh -18%, hNpr1 antagonist -24%, SNCA viab count -16%, FLuc inh inactive, 3T3 cytotox inconclusive and HEK293 tox 40µM*.
For COc1cccc(N2C(=O)NC(=NC3CCCC3)C23CCCN(CCC(C)C)C3)c1 (stereo unspecified) the results were SNCA expr inh inconclusive, SNCA viab count inconclusive, 3T3 cytotox 32µM* and HEK293 tox inconclusive.
Screening Cn1c(C(=O)NCCc2ccccn2)nc2nc(-c3ccccc3)c(Cl)cc21 returned SNCA expr inh -17%[87.6 µM], hNpr1 antagonist -22%[70.6 µM], SNCA viab count -13%[87.6 µM], FLuc inh 45µM*, 3T3 cytotox inconclusive and HEK293 tox inconclusive.
Screening O=C(NCc1ccccc1Cl)c1ccc2nnc(Cc3ccc(Cl)cc3)n2c1 returned SNCA expr inh -24%, SNCA viab count 6%, 3T3 cytotox inconclusive and HEK293 tox inconclusive.
COc1ccc(-c2nccn3cc(C(=O)NCCc4ccccn4)nc23)cc1 was read as SNCA expr inh -5%, hNpr1 antagonist -14%, SNCA viab count -3%, FLuc inh inactive, 3T3 cytotox inconclusive and HEK293 tox inconclusive.
`CC(=O)Oc1c(-c2ccc(NC(=O)c3ccc4c(c3)OCO4)cc2)c(C2CC2)nn1-c1cccc(F)c1` gave SNCA expr inh -12%, hNpr1 antagonist -1%, SNCA viab count -17%, FLuc inh inactive, 3T3 cytotox inconclusive and HEK293 tox -23%.
For OCC1(Cc2ccc(F)cc2)CCCN(c2nc3ccccc3s2)C1 (stereo unspecified) the results were SNCA expr inh -12%, hNpr1 antagonist inconclusive, SNCA viab count -6%, FLuc inh inactive, 3T3 cytotox inconclusive and HEK293 tox 40µM*.
For COCCCNc1cc(-c2cccs2)nc2c(C)noc12 the results were SNCA expr inh 23%[87.6 µM], hNpr1 antagonist 3%[70.6 µM], SNCA viab count 6%[87.6 µM], FLuc inh inactive, 3T3 cytotox inconclusive and HEK293 tox inconclusive.
`COc1cccc(-c2cn3cc(C(=O)N4CCCCC4)nc3s2)c1` gave SNCA expr inh -30%, SNCA viab count 0%, 3T3 cytotox 40µM* and HEK293 tox inconclusive.
Fc1ccc(-c2cc(CC3(NCc4ccc(OC(F)(F)F)cc4)COC3)no2)cc1 was read as SNCA expr inh -3%[87.6 µM], hNpr1 antagonist inconclusive, SNCA viab count 3%[87.6 µM], FLuc inh inactive, 3T3 cytotox 100µM* and HEK293 tox 79µM*.
Cc1ccsc1CN1CCC(Oc2ccccc2-c2nc(-c3ccncc3)no2)C1 (stereo unspecified) was read as SNCA expr inh 61%, hNpr1 antagonist -23%, SNCA viab count -13%, FLuc inh inconclusive, 3T3 cytotox 32µM* and HEK293 tox 25µM*.
Screening CC#CCn1cc2c3c(cccc31)[C@H](CC(C)C)N[C@H](C(=O)NC1CCCC1)C2 returned SNCA expr inh -21%[87.6 µM], hNpr1 antagonist -9%[70.6 µM], SNCA viab count -20%[87.6 µM], FLuc inh inactive, 3T3 cytotox 35µM* and HEK293 tox 45µM*.
Screening Cn1cc(-c2cnn3c(N)c(Br)c([C@@H]4CCCNC4)nc23)cn1 returned SNCA viab count -38%.
Screening C[C@H](C(=O)N1Cc2ccccc2CC2(CCN(CC3CCNCC3)CC2)C1)c1ccccc1 returned SNCA expr inh -22%, SNCA viab count -24%, 3T3 cytotox 14µM* and HEK293 tox inconclusive.
`COc1cccc(CNC(=O)CNC(=O)c2cccc(-c3ccc(SC)cc3)c2)c1` gave SNCA expr inh -12%, SNCA viab count -11%, 3T3 cytotox -34% and HEK293 tox 22µM*.
CN(C)c1cccc(-c2cc3c(cn2)CN(Cc2ccncc2)CCN3)c1 was read as SNCA expr inh 40%[87.6 µM], hNpr1 antagonist -16%[70.6 µM], SNCA viab count -21%[87.6 µM], FLuc inh inconclusive, 3T3 cytotox inconclusive and HEK293 tox inconclusive.
Screening O=C(Nc1ccccc1)N[C@H]1CO[C@H]2[C@@H]1OC[C@@H]2n1nnnc1-c1ccc2c(c1)OCO2 returned SNCA expr inh 1%, hNpr1 antagonist -7%, SNCA viab count 1%, FLuc inh inactive, 3T3 cytotox -20% and HEK293 tox -5%.
